Results: paper PMC5700166
Where a chain is given by its changes, count along the chain named.

Experiments:
Assay in all cases: protein-binding microarray (PBM); PBM: ~300 nM protein, 6 mM HEPES pH 7.8, 80 mM KCl, 0.5 mM EDTA, 0.5 mM EGTA, 6% glycerol, 35 ng/ul poly-dIdC, 1% milk, 1 h, room temperature; Ap Aiptasia and Nv Nematostella (sea anemones) / Co Capsaspora / Aq Amphimedon (sponge) / Dm Drosophila / Hu human; RHD is the Rel homology domain; high values mean tight binding
Conditions in all cases: dsDNA, one strand shown
GST-Ap-NF-kB RHD = target: T1, GST-Ap-NF-kB RHD (Exaiptasia pallida (Aiptasia), UniProt A0A913YAJ5 2-422)
T1 sequence: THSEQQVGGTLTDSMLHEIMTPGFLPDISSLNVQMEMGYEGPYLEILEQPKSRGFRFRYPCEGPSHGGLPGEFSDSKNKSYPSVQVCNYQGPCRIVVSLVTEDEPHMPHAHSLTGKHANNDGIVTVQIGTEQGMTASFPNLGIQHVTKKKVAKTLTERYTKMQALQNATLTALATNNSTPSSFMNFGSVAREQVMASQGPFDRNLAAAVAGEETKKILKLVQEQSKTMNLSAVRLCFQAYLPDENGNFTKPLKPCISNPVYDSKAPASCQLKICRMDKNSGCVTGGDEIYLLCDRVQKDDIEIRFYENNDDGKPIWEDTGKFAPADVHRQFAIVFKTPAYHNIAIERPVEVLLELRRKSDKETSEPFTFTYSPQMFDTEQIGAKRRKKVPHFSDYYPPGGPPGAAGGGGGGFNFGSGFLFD

[1] = target: T2, GST-Nv-NF-kB (Cys allele) (Nematostella vectensis, UniProt E5G601 2-411)
T2 sequence: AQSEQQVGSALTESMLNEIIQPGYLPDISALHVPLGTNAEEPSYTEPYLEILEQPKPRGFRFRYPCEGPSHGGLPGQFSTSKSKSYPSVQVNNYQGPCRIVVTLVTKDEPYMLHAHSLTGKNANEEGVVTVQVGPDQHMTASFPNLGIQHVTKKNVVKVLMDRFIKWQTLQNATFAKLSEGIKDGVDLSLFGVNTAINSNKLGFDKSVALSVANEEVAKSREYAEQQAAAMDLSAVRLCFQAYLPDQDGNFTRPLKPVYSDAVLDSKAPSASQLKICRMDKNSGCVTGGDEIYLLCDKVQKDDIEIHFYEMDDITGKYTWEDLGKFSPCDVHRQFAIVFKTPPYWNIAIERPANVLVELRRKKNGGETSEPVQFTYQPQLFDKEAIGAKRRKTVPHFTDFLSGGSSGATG

[2] = target: T3, GST-Nv-NF-kB (Ser allele) (Nematostella vectensis, UniProt A7UNT2 2-411)
T3 sequence: T2 sequence with Q21R, C66S, S207N, E215Q, V217A, E225K, A268E, D399E

GST-Co-NF-kB = target: T4, GST-Co-NF-kB (Capsaspora owczarzaki, UniProt F1ARL5 200-546)
T4 sequence: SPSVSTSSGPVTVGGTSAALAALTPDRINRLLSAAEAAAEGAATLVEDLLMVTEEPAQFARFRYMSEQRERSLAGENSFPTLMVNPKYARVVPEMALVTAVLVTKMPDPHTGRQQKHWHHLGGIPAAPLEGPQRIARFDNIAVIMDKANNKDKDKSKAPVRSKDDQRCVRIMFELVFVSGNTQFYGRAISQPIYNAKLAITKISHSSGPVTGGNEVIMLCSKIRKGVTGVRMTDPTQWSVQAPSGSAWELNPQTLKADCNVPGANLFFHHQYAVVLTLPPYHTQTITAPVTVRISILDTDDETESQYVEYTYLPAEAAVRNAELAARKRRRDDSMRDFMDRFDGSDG

GST-Dm-Relish = target: T5, GST-Dm-Relish (Drosophila melanogaster, UniProt Q94527 99-473)
T5 sequence: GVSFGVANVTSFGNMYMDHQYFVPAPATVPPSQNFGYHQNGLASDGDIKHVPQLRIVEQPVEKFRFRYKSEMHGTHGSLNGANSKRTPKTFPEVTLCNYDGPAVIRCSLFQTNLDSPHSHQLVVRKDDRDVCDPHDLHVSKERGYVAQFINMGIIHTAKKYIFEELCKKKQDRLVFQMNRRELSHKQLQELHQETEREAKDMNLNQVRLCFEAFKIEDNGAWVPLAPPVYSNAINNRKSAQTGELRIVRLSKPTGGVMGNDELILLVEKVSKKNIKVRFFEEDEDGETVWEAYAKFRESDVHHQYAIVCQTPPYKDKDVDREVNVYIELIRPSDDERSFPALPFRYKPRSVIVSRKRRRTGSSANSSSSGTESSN

GST-Aq-NF-kB = target: T6, GST-Aq-NF-kB (Amphimedon queenslandica, UniProt A9Y5G7 2-389)
T6 sequence: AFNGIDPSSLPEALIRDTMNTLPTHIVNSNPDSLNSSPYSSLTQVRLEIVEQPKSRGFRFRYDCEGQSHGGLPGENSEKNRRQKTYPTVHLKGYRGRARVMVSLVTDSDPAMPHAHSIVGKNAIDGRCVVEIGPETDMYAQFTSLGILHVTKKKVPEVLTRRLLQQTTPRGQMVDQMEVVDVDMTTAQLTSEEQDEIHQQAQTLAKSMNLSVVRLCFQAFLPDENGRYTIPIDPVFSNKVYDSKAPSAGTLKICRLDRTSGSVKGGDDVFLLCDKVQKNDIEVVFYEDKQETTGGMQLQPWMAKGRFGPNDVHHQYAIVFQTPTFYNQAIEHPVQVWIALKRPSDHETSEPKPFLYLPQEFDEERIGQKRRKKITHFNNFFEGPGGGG

GST-Hu-p50 = GST-Hu-p50 (Homo sapiens, UniProt P19838 7-356)
Sequence of GST-Hu-p50 (P19838 7-356): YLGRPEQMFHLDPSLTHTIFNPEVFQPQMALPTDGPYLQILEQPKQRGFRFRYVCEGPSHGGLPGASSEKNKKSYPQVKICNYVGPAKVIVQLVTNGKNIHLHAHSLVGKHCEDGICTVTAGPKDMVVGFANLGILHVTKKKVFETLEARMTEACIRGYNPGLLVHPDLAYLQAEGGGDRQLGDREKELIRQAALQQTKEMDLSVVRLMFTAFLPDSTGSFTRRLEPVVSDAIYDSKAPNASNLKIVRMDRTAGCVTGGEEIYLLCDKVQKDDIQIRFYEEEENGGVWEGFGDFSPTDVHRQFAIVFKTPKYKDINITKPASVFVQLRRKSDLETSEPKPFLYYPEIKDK

| Sequence | binding signal (GST-Ap-NF-kB RHD) [z-score] | binding signal [1] [z-score] | binding signal [2] [z-score] | binding signal (GST-Co-NF-kB) [z-score] | binding signal (GST-Dm-Relish) [z-score] | binding signal (GST-Aq-NF-kB) [z-score] | binding signal (GST-Hu-p50) [z-score] |
| --- | --- | --- | --- | --- | --- | --- | --- |
| CCGATTAACATCAGTTTTCCCCATGATGTTAATCGGGTCTTGATTCGCTTGACGCTGCTG | 6.49 | 7.03 | 9.09 | 9.45 | 3.42 | 4.82 | 5.76 |
| CCGATTAACATCAAAGCTTCCCCTGATGTTAATCGGGTCTTGATTCGCTTGACGCTGCTG | 5.17 | 6.28 | 7.74 | 7.56 | 3.8 | 4.64 | 5.4 |
| CCGATTAACATCAGGGGGAAGGATGATGTTAATCGGGTCTTGATTCGCTTGACGCTGCTG | 4.09 | 5.38 | 5.53 | 7.14 | 2.47 | 4.48 | 4.08 |
| CCGATTAACATCACAAAATCCCCTGATGTTAATCGGGTCTTGATTCGCTTGACGCTGCTG | 9.85 | 10.8 | 12.8 | 5.11 | 9.67 | 8 | 8.07 |
| CCGATTAACATCAAATATCCCCATGATGTTAATCGGGTCTTGATTCGCTTGACGCTGCTG | 6.82 | 6.83 | 7.36 | 4.59 | 4.81 | 4.67 | 5.18 |
| CCGATTAACATCAGGGGGAACTATGATGTTAATCGGGTCTTGATTCGCTTGACGCTGCTG | 6.91 | 5.64 | 7.61 | 9.06 | 4.89 | 4.97 | 5.9 |
| CCGATTAACATCAGGACGCCCCCTGATGTTAATCGGGTCTTGATTCGCTTGACGCTGCTG | 6.15 | 5.13 | 3.21 | 1.59 | 3.85 | 7.57 | 4.71 |
| CCGATTAACATCAAAAAGCCCCCTGATGTTAATCGGGTCTTGATTCGCTTGACGCTGCTG | 7.94 | 9.31 | 7.92 | 3.86 | 9.41 | 8.57 | 7.23 |
| CCGATTAACATCACATGTTTCCCTGATGTTAATCGGGTCTTGATTCGCTTGACGCTGCTG | 2.33 | 3.31 | 4.21 | 4.5 | 1.48 | 4.01 | 1.17 |
| CCGATTAACATCAAGGGGATTTCTGATGTTAATCGGGTCTTGATTCGCTTGACGCTGCTG | 9.69 | 10.8 | 12.7 | 2.79 | 9.09 | 7.73 | 7.98 |
| CCGATTAACATCAGGGGGCAATATGATGTTAATCGGGTCTTGATTCGCTTGACGCTGCTG | 3.43 | 3.24 | 3.15 | 4.37 | 2.2 | 3.54 | 3.82 |
| CCGATTAACATCAAATTTCCCGATGATGTTAATCGGGTCTTGATTCGCTTGACGCTGCTG | 3.04 | 4.4 | 3.94 | 4.24 | 2.2 | 4.21 | 3.9 |
| CCGATTAACATCAATTTCCCCCATGATGTTAATCGGGTCTTGATTCGCTTGACGCTGCTG | 7.52 | 7.6 | 8.86 | 10.7 | 4.97 | 6.34 | 6.86 |
| CCGATTAACATCAGAGATTTCCCTGATGTTAATCGGGTCTTGATTCGCTTGACGCTGCTG | 3.94 | 5.69 | 6.13 | 3.92 | 2.1 | 5.48 | 4.51 |
| CCGATTAACATCAGGGAATATACTGATGTTAATCGGGTCTTGATTCGCTTGACGCTGCTG | 3.5 | 3.81 | 4.1 | 3.18 | 4.01 | 4.33 | 2.3 |
| CCGATTAACATCAGGGGTAACCCTGATGTTAATCGGGTCTTGATTCGCTTGACGCTGCTG | 4.06 | 2.99 | 2.19 | 4.77 | 4.12 | 5.1 | 3.1 |
| CCGATTAACATCAGGGGATAACCTGATGTTAATCGGGTCTTGATTCGCTTGACGCTGCTG | 6.14 | 6.28 | 6.92 | 3.7 | 7.51 | 7.32 | 4.93 |
| CCGATTAACATCAAGAAAGTCCCTGATGTTAATCGGGTCTTGATTCGCTTGACGCTGCTG | 7.56 | 8.86 | 8.7 | 1.38 | 7.13 | 6.74 | 6.05 |
| CCGATTAACATCAGGCAAACCCCTGATGTTAATCGGGTCTTGATTCGCTTGACGCTGCTG | 3.13 | 2.8 | 1.51 | 1.49 | 3.13 | 4.85 | 3.63 |
| CCGATTAACATCAGGGGAATGTATGATGTTAATCGGGTCTTGATTCGCTTGACGCTGCTG | 6.02 | 7.74 | 8.56 | 6.26 | 2.96 | 5.58 | 5.69 |
| CCGATTAACATCAGGGAAAACTATGATGTTAATCGGGTCTTGATTCGCTTGACGCTGCTG | 3.76 | 5.55 | 7.33 | 5.67 | 1.67 | 4.07 | 4.03 |
| CCGATTAACATCAGGGGACATTATGATGTTAATCGGGTCTTGATTCGCTTGACGCTGCTG | 5.74 | 5.19 | 5.89 | 4.2 | 3.51 | 4.62 | 4.63 |
| CCGATTAACATCAGGAGCTCCCCTGATGTTAATCGGGTCTTGATTCGCTTGACGCTGCTG | 4.8 | 2.61 | 1.84 | 2.71 | 1.84 | 4.7 | 2.1 |
| CCGATTAACATCAAAAGATCCCCTGATGTTAATCGGGTCTTGATTCGCTTGACGCTGCTG | 8.32 | 8.42 | 9.3 | 5.39 | 9.75 | 7.5 | 6.41 |
